Bioassay records (PubChem)
G9a block: qHTS Assay for Inhibitors of Histone Lysine Methyltransferase G9a; AID 504332, 2011; hit rate 8.8% among 350,000; Histone-lysine N-methyltransferase EHMT2 (Homo sapiens), Q96KQ7; G9a H3K9 monomethylation, AlphaScreen, 2 h; Potency, µM (series often up to 102 µM), actives largely listed as inhibitors; further: nearly all actives have a fitted effect of over 75% in size
Target sequence (Q96KQ7 913-1193 limits assumed): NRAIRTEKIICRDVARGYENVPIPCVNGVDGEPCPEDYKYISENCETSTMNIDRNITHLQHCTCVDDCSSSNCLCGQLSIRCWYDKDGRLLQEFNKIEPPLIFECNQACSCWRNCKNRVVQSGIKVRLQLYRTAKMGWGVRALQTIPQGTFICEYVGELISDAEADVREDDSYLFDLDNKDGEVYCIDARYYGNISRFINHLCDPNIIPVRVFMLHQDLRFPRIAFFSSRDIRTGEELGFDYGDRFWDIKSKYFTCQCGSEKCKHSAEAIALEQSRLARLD
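Enzyme 20 nM + cpd, 15 min RT; add b-H3K9 pep 500 nM / SAM 20 uM; 2 h RT; anti-H3K9me1 Ab 0.5 ug/mL + SA donor / anti-rabbit acceptor beads 20 ug/mL each, 10 min; AlphaScreen read.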
Sfp PPTase inh: qHTS Assay for Inhibitors of Bacillus subtilis Sfp phosphopantetheinyl transferase (PPTase). 4'-phosphopantetheinyl transferase ffp (Bacillus subtilis), Q9F4F7. Biochemical Sfp PPTase activity, qHTS. Potency, µM, actives largely listed as inhibitors. hit rate 3.5% among 310,000. AID 1490, 2009;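 further: the enzyme is Sfp with the accession as filed and its product quenches rhodamine fluorescence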
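Fluorescence-quenching assay: 15 nM Sfp-PPTase preincubated 15 min at room temperature with compound, then 5 uM rhodamine-CoA and 12.5 uM BHQ-2-labelled YbbR peptide added. Fluorescence (ex 525/em 598 nm) read at start and after 30 min; difference gives rate.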
Tau fluor cs: Counterscreen qHTS for Inhibitors of Tau Fibril Formation, Fluorescence Polarization. tau K18 P301L Alexa594 fluorescence, heparin fibrillization. Potency, µM (top dose mostly 57.7 µM). hit rate 0.93% among 280,000; further: nearly all actives have a fitted effect of over 55% in size
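Human tau K18 P301L (15 uM unlabeled, 0.24 uM Alexa 594-labeled) in 100 mM sodium acetate pH 7 with 20 uM heparin, 6 hr at 37 C. ThT 30 uM added, 1 hr ambient; Alexa 594 FP and total fluorescence read at 555/632 nm.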
Coupling enz: qHTS Assay for Inhibitors of Fructose-1,6-bisphosphate Aldolase from Giardia Lamblia: Coupling assay counterscreen | coupling enzyme system counterscreen, AmpLite Red fluorescence | hit rate 0.67% among 290,000 | activity change, negative = inhibition, % at 58.2 µM, hits read low; in the data active means activity change below about -30%
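Counterscreen of the coupled detection system alone, without aldolase: glyceraldehyde-3-phosphate coupling enzymes plus AmpLite Red readout. Compounds at 57.5 uM final, 10 min RT preincubation, 20 min RT reaction, fluorescence 525/598 nm.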
Tau fibril ThT: qHTS for Inhibitors of Tau Fibril Formation, Thioflavin T Binding | recombinant tau K18 P301L (four-repeat tau fragment), heparin-induced fibrillization, ThT fluorescence | AID 1460, 2008 | Potency, µM (highest dose often 57.4 µM), most hits filed as inhibitors | hit rate 2.1% among 270,000 | Microtubule-associated protein tau (Homo sapiens), P10636; further: nearly all actives have a fitted effect of over 55% in size
Target sequence (P10636 561-689 P618L limits assumed): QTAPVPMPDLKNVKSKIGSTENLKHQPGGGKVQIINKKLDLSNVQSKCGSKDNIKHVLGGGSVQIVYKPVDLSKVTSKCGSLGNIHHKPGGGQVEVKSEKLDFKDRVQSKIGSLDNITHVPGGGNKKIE
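In this qHTS, human K18 P301L tau is incubated with compound and heparin for 6 hr at 37 C, and Thioflavin T fluorescence then reports fibril load.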
Tau FP inhib: qHTS for Inhibitors of Tau Fibril Formation, Fluorescence Polarization; Microtubule-associated protein tau (Homo sapiens), P10636; K18 P301L tau heparin fibrillization, Alexa594 FP, 6 h; Potency, µM (top dose mostly 57.7 µM), actives largely listed as inhibitors; hit rate 0.39% among 280,000; further: nearly all actives have a fitted effect of over 55% in size
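Read-out: fluorescence polarization of Alexa 594-labeled tau (0.24 uM), 555 nm excitation, 632 nm emission. Mixtures held 15 uM unlabeled K18 P301L, compound and 20 uM heparin, pH 7 acetate buffer, incubated 6 hr at 37 C.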
Numbers stand for hits; – = inactive; ? = inconclusive; · = not tested or not shown; [ ] = dose if it differs, or a comment. Most compounds without a hit are left out; they make up all but 11% or so of the library. Unless noted, the call rests on the fitted dose curve; in most records, active means well fitted curve in the direction sought with a large enough effect; inconclusive means small, poorly fitted or top-dose-only effect, or another doubt; inactive means no such curve, though single readings can be large; an effect the other way counts as inactive or inconclusive.

SMILES | G9a block | Sfp PPTase inh | Tau fluor cs | Coupling enz | Tau fibril ThT | Tau FP inhib
COc1ccccc1/C=C/C=N/n1c(-c2ccncc2)n[nH]c1=S | 1.26µM | – | – | – | – | –
O=C(NNc1c(Cl)cccc1Cl)c1cccs1 | 11.2µM | – | – | – | ? | –
COC(=O)C1=C(C)N(Cc2ccccc2)C2=C(C(C)=O)C(c3ccccc3)[C@@](O)(C(=O)OC)C(=O)N2C1c1ccccc1 (some centres undefined) | · | – | –[11.6 µM] | – | ? | ?
COc1ccc2c(CNC3CCC(C)CC3)c(C(=O)O)n(Cc3ccccc3)c2c1 (centres undefined) | – | · | – | · | – | –
Cc1ccc(S(=O)(=O)NCCSCc2ccccc2)cc1 | 10µM | – | – | – | ? | –
CCN(CC)CCN(C(=O)CCS(=O)(=O)c1ccccc1)c1nc2cc3c(cc2s1)OCO3 | 45µM | – | · | – | · | ·
O=C(NCCc1nc2ccccc2[nH]1)/C(=C/c1ccc2c(c1)OCO2)NC(=O)c1ccc(Cl)cc1Cl | – | ? | – | – | – | –
O=C(O)c1ccc(-n2c(-c3cc(C4CC4)[nH]n3)n[nH]c2=S)cc1 | 18µM | 56µM | – | – | – | –
S=C(NNc1cccc(Cl)c1)NC1CCCCC1 | 28.2µM | – | – | – | 25.1µM | ?
CCN(CC)S(=O)(=O)c1cccc(C(=O)Nc2ccc(S(=O)(=O)NC3=NCCCCC3)cc2)c1 | 16µM | · | · | · | · | ·
Cc1ccc(S(=O)(=O)N2CCN(CC3CC4C=CC3C4)CC2)cc1 (centres undefined) | 7.94µM | ? | · | – | · | ·
CCCC1CCc2c(sc(N)c2C(N)=O)C1 (centres undefined) | 31.6µM | ? | – | – | ? | –
Cc1c(NC(=O)c2cc(-n3cnnc3)ccc2Cl)cccc1-c1nc2ccccc2o1 | 2.5µM | – | – | – | – | –
CCN(CC(=O)Nc1ccc(NC(C)=O)cc1)C(=O)CCCSc1nc2ccccc2[nH]1 | 50µM | · | · | · | · | ·
CCOc1ccccc1NC(=O)CN1c2ccccc2S(=O)(=O)c2ccccc21 | – | · | – | · | – | –
CCCc1nc(SCc2cccnc2)c2c(=O)n(C)c(=O)n(C)c2n1 | – | – | – | – | – | –
CCCCc1nc2ccn(CC(=O)N(C)C)c(=O)c2n1Cc1ccc(-c2ccccc2-c2nn[nH]n2)cc1 | – | 50µM | – | – | – | –
CCOC(=O)c1ccc(N2C(=O)c3[nH]nc(-c4ccc(C)cc4)c3C2c2cccc(F)c2)cc1 (centres undefined) | – | · | – | · | – | ?
Cc1ccccc1OCc1nc(-c2ccccc2)no1 | – | – | – | – | ? | –
O=C(CC1C(=O)NCCN1Cc1ccc(F)cc1)NC1CCCCCCC1 (centres undefined) | 50µM | – | · | · | · | ·
NNC(=S)Nc1cccc(-c2n[nH]c(=S)o2)c1 | 3.16µM | 79.4µM | – | – | · | –
COc1ccc(NC(=O)N2CC[C@@]3(CCCN(C(C)=O)C3)C2)cc1 | –[12.7 µM] | ? | · | – | · | ·
CCOc1ccccc1NC(=O)c1cc2c(Cl)nc3ccccc3c2s1 | – | · | – | · | – | –
C/C(CCC1CC(C)OC1=O)=N/Nc1nc(-c2ccccc2)cs1 (centres undefined) | 8.91µM | 50.1µM | ? | – | 28.2µM | ?
Cc1ccc(OCc2n[nH]c(=S)n2-c2ccc(Cl)cc2)cc1 | 3.16µM | – | · | – | · | ·
SMILES | G9a block | Sfp PPTase inh | Tau fluor cs | Coupling enz | Tau fibril ThT | Tau FP inhib
O=C(CCC1N=C2c3ccccc3N=C(SCc3cccc(F)c3)N2C1=O)NCc1ccc(F)cc1 (centres undefined) | – | · | – | · | – | –
COc1ccc(C(=O)CCC(=O)Nc2ccc(N3CCCCC3)cc2)cc1OC | 45µM | – | · | – | · | ·
Cc1cc(F)ccc1NC(=O)C1CCC(CNS(=O)(=O)c2ccc3c(c2)CCCC(=O)N3)CC1 (centres undefined) | – | · | – | · | – | –
O=C1CC2(CCN(S(=O)(=O)c3ccccc3F)CC2)Oc2ccccc21 | –[2.33 µM] | · | · | · | · | ·
CCn1c(C)c(C(C)=O)c(N2CCN(c3ccccc3)CC2)nc1=S | – | 56µM | – | – | 22µM | ?
O=C(O)c1cccc(OCCN2CCCC2=O)c1 | · | – | · | – | · | ·
O=C(Nc1ccc(C(=O)O)cc1)/C(=C\c1ccco1)NC(=O)c1ccc(Br)o1 | 35.5µM | 50.1µM | · | – | · | ·
Cc1ccc2cccc(NC(=O)C(C)(C)Oc3ccc(Br)cc3)c2n1 | – | · | – | · | – | ?
COc1ccc(-c2ccc(C(c3c(C)[nH][nH]c3=O)c3c(C)[nH][nH]c3=O)o2)c([N+](=O)[O-])c1 | 4µM | 20µM | – | -49 | 7.9µM | ?
C/C(=N\Nc1nc(-c2ccc(C)cc2C)cs1)c1cc2ccccc2oc1=O | ? | 40µM | – | – | ? | –
Cc1c(OC(C)C(=O)NCC2CCC(C(=O)O)CC2)ccc2c(-c3ccccc3)cc(=O)oc12 (centres undefined) | · | – | · | – | · | ·
CCC(=O)N1CCc2cc(S(=O)(=O)NC(Cc3ccccc3)C(=O)NCc3cccc(OC)c3)ccc21 (centres undefined) | – | · | – | · | – | –
c1ccc(-c2nc(NCC3CCCO3)c3oc4ccccc4c3n2)cc1 (centres undefined) | 45µM | – | ? | – | – | ?
O=[N+]([O-])c1cc(C(F)(F)F)ccc1Sc1ccccn1 | ? | – | – | – | – | –
CCOC(=O)C1=NNC(C(=O)c2ccc(C)cc2)C1c1ccc(C)cc1 (centres undefined) | 79µM | ? | – | – | – | –
Cn1c(CN2CCCC2)c(C#N)c2ccccc21 | ? | – | – | – | – | –
COc1ccc(OC)c(S(=O)(=O)Nc2ccc(Oc3ccccc3)cc2)c1 | – | – | – | – | – | –
C/C(=N\Nc1ccccc1)c1cc2ccccc2oc1=O | 35µM | – | ? | – | 11µM | ?
O=C(NCC1CCCCC1)c1cccc(Br)c1 | – | – | · | – | · | ·
Cc1cc(=O)n(CC(=O)N2CCN(c3ccccc3F)CC2)c2c1c(C)nn2C | – | · | – | · | – | –
C=CCNC(=S)NNC(=O)c1ccncc1 | – | – | – | – | – | –
O=S(=O)(NCC(c1cccs1)S(=O)(=O)c1ccccc1)c1ccc(F)cc1 (centres undefined) | – | · | – | · | – | –
COc1ccccc1CNC(=O)c1cc2c(=O)[nH]c3ccccc3c2n1C | – | – | – | – | – | –
Cc1cc(NC(=O)CSCC(=O)N(C)Cc2ccc(Cl)cc2Cl)no1 | – | · | · | · | · | ·
